We go through 8 compounds from PubChem BioAssay (NCI).

The panel holds about 83,000 compounds, 20% with a hit somewhere; the sample as a whole holds those more often.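 Testing used 96-well plates and a 48-hour single-concentration exposure. Example: -40 means 40% of the starting cells died.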 A number with no mark means an inactive call. Calls of active or inactive are those of the source. How the source made its calls: active means growth percent below 10; inactive means the rest.

Assay in all cases: NCI-60 one-dose screen, 48 h (100 = growth as untreated, 0 = no growth, -100 = all killed)
What all share (details): 10 µM unless noted

Experiment [1] deals with NCI-H23 lung.
Experiment [2] relates to NCI-H226 lung.
The test system of experiment [3] is NCI-H322M lung.
Experiment [4] concerns HOP-62 NSCLC.
In experiment [5] the test system is NCI-H460 lung.
Experiment [6] has as its system HOP-92 NSCLC.
Experiment [7] relates to NCI-H522 lung.
The subject of experiment [8] is A549/ATCC NSCLC.
Experiment [9] relates to 786-0 renal.
The test system of experiment [10] is COLO 205 colon.
The subject of experiment [11] is DU-145 prostate.
The subject of experiment [12] is K-562 leukemia.
Experiment [13] deals with MALME-3M melanoma.
In experiment [14] the test system is MDA-MB-231 breast.
The test system of experiment [15] is SF-268 CNS.
Experiment [16] concerns SF-295 CNS.
Experiment [17] has as its system SF-539 CNS.
Experiment [18] relates to UACC-257 melanoma.
Experiment [19] has as its system M14 melanoma.

Regarding `CN1CCN(c2ccc(NC3=C(Cl)C(=O)c4ncccc4C3=O)cc2C#N)CC1`, the growth is 51% in [1]; 94% in experiment [2]; 103% in [3]; 103% in experiment [4]; 94.8% in [5]; -61.4% (active) in experiment [6]. The growth in [7] was -56.9% (active); in [8], 110%; in experiment [9], 85.5%; in [10], 57.6%; in [11], 86.9%; in experiment [12], 2.83% (active). Moreover, the growth in experiment [13] was -69.4% (active); in experiment [14], -4.9% (active); in experiment [15], 85.3%; in [16] it was 115%; in [17] it was 91.6%; in [18], -46.5% (active). In addition, in experiment [19], the growth is 54%.
Turning to `Cc1ccccc1C(c1ccccc1)c1ccccc1C`, the growth is 94.4% in [1]; 22.1% in [2]; 90.9% in experiment [3]; 69.5% in [4]; 101% in [5]; 79.7% in experiment [6]. Moreover, the growth in [7] is 77.1%; in [8] it was 73.6%; in experiment [9], 98.8%; in experiment [10] it was 105%; in experiment [11], 117%; in experiment [12], 105%. In addition, the growth is 109% in [13]; 104% in experiment [14]; 99.7% in [15]; 97.7% in [16]; 106% in [17]; 71.3% in [18]. In addition, the growth in experiment [19] is 80.3%.
Consider `COc1c(Cl)cc(Cl)c2ccc(C=C3C(=O)NC(=S)NC3=O)nc12`, for which the growth in [1] was 101%; in [2] it was 100%; in [3], 113%; in experiment [4], 93.7%; in [5], 103%; in experiment [6] it was 116%. For the same compound, the growth was 92% in experiment [7]; 104% in experiment [8]; -90.9% (active) in experiment [9]; 113% in [10]; 115% in [11]; 102% in experiment [12]. Moreover, the growth was 106% in experiment [13]; 113% in experiment [14]; 99.8% in experiment [15]; 102% in [16]; 101% in experiment [17]; 102% in experiment [18]. Also, in experiment [19], the growth is -56.2% (active).
Regarding `COc1cc(C2CC(c3cccc(Nc4ccncc4)c3)=NN2c2ccc(Cl)cc2)cc(OC)c1OC` (configuration not stated), the growth is 79.9% in [1]; 84.3% in [2]; 65.1% in experiment [3]; -44.4% (active) in experiment [4]; -73.8% (active) in [5]; 25.1% in experiment [6]. Also, the growth was -46.1% (active) in [7]; 26.1% in experiment [8]; 104% in [9]; -63.1% (active) in experiment [10]; -17.5% (active) in experiment [11]; -0.526% (active) in [12]. For the same compound, the growth was -85.2% (active) in [13]; 24.8% in experiment [14]; 44.5% in experiment [15]; -55.1% (active) in experiment [16]; 68.3% in experiment [17]; -6.07% (active) in experiment [18]. Moreover, in experiment [19], the growth was 101%.
As for `COc1ccc(-c2c(-c3ccccc3)noc2N)cc1OC`, the growth in [1] is 105%; in experiment [2], 113%; in experiment [3], 96.1%; in [4], 124%; in [5] it was 116%; in experiment [6], 90.8%. The growth in experiment [7] was 86.1%; in experiment [8] it was 93.8%; in experiment [9], 96.4%; in [10], 118%; in [11], 104%; in experiment [12] it was 95%. Moreover, the growth is 102% in experiment [13]; 120% in experiment [14]; 107% in [15]; 103% in experiment [16]; 115% in experiment [17]; 88.3% in experiment [18]. Besides, the growth in experiment [19] is 98.4%.
As to `CN1C(=O)N(C)[C@H]2NC(NN)=N[C@H]21`, the growth was 103% in experiment [1]; 93.3% in [2]; 91.2% in experiment [3]; 98.8% in experiment [4]; 103% in [5]; 90.3% in experiment [6]. Further, the growth in experiment [7] was 102%; in [8], 97.9%; in experiment [9], 99.8%; in [10], 104%; in [11] it was 114%; in experiment [12], 98.9%. The growth in experiment [13] is 94.3%; in [14], 102%; in experiment [15] it was 94%; in experiment [16] it was 101%; in experiment [17] it was 102%; in experiment [18], 97.1%. Also, in experiment [19], the growth is 100%.
`COc1cc(OC)c(/C=C/C(=O)c2ccc(Nc3ncnc4ccccc34)cc2)c(OC)c1`: the growth is 17% in experiment [1]; -17.3% (active) in experiment [2]; 11.5% in experiment [3]; -54.5% (active) in [4]; -23.1% (active) in experiment [5]; -16.4% (active) in [6]. Also, the growth is -51.4% (active) in experiment [7]; 12.2% in experiment [8]; -13.2% (active) in experiment [9]; 6.02% (active) in [10]; -26.5% (active) in [11]; 4.41% (active) in experiment [12]. Further, the growth in experiment [13] was -39.8% (active); in experiment [14], -19.9% (active); in [15] it was -71.9% (active); in [16], -47.7% (active); in experiment [17], -56.6% (active); in experiment [18], -12% (active). Moreover, the growth in experiment [19] is -15.5% (active).
For `Fc1ccc2nc3c(cc2c1)CSc1nnc(-c2ccc[nH]c2=S)n1N3`, the growth in experiment [1] is 92.7%; in [2], 93.3%; in experiment [3], 106%; in experiment [4] it was 93.3%; in experiment [5], 105%; in experiment [6], 78.1%. Further, the growth in experiment [7] was 86.8%; in experiment [8], 108%; in experiment [9] it was 89.7%; in [10], 115%; in [11] it was 114%; in [12], 106%. Further, the growth is 112% in experiment [13]; 94.4% in [14]; 98.7% in [15]; 105% in experiment [16]; 95.7% in experiment [17]; 105% in experiment [18]. Besides, the growth in [19] is 99%.
